High-throughput results (PubChem BioAssay)
An excerpt weighted towards active compounds, which were near 2.5% of everything screened.
HDAC3 inhib: inhibitors of human histone deacetylase 3 | recombinant HDAC3, fluorogenic peptide/trypsin coupled, fluorescence | inhibition, % at 8.3 µM | AID 2718 | 320,000 tested, 0.15% active | O15379; in the data active means inhibition above about 26%, passing the limit was not always enough; inconclusive means no clear call, values can overlap the other calls
G6PDH counter: L. mesenteroides G6PDH inhibition counter-screen; Purified L. mesenteroides G6PDH, diaphorase/resazurin coupled fluorescence, 45 min; inhibition, % at 5 µM; 200,000 tested, 0.12% active; in the data active means inhibition above about 50%
M18AAP inhibitor: blocks P. falciparum M18 aspartyl aminopeptidase | inhibition, % at 7.35 µM | 290,000 tested, 1.2% active | recombinant PfM18AAP, H-Glu-NHMec fluorogenic cleavage;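 active means inhibition above the campaign mean inhibition over all tested compounds plus 3 SD, cut at about 28% in these data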
UBC9 SUMO inh: inhibitors of human SUMOylation (UBC9); HTRF SUMOylation assay, SAE1/SAE2 + UBC9, in vitro; inhibition, % at 35 µM; 290,000 tested, 0.36% active; AID 2006; in the data active means inhibition above about 50%, passing the limit was not always enough; inconclusive means no clear call, values can overlap the other calls
Target sequence (P63279 whole entry, looked up): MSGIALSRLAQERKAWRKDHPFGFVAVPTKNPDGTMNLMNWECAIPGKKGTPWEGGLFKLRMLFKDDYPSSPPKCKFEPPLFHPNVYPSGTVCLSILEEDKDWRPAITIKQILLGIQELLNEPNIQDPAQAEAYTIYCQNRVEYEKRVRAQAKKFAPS
PHOSPHO1 block: inhibitors of human PHOSPHO1 phosphatase. Q8TCT1. recombinant PHOSPHO1, absorbance phosphatase assay. inhibition, % at 13.3 µM. AID 1565. 290,000 tested, 1.1% active; in the data active means inhibition above about 60%
Target sequence (Q8TCT1 whole entry, looked up): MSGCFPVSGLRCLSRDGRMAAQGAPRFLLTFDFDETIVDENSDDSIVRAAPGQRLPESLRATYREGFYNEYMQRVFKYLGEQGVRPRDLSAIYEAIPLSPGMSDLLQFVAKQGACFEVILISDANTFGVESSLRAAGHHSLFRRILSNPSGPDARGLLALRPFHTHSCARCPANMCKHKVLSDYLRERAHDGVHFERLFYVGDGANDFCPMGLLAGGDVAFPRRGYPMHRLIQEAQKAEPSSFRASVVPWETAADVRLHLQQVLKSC
p97 inhibitor: inhibitors of human p97 ATPase; P55072; recombinant p97 ATPase, Kinase-Glo ATP luminescence, 3 h; inhibition, % at 8 µM; 220,000 tested, 0.42% active; in the data active means inhibition above about 15%
A number is an active result; - = inactive; ? = inconclusive; . = no result shown.

SMILES	HDAC3 inhib	G6PDH counter	M18AAP inhibitor	UBC9 SUMO inh	PHOSPHO1 block	p97 inhibitor
Cc1cc(Sc2nc(N(C)C)nc(N(C)C)n2)nc(Cl)n1	-	-	-	-	-	-
COc1ccccc1P(=O)(c1ccccc1)c1ccc([N+](=O)[O-])cc1 (configuration not stated)	-	.	-	-	-	.
Cc1cc(C)cc(Oc2coc3c(CN(C)C)c(O)ccc3c2=O)c1	-	.	-	51.3	-	.
CCN(CC)c1ccc(C=Nc2cccnc2Cl)c(O)c1	-	.	31	-	-	.
COc1cccc(/C=c2\sc3nc(-c4cccs4)nn3c2=O)c1OC	-	-	-	-	71	-
COC(=O)Cn1ncn2c(cc3oc(C)cc32)c1=O	-	-	-	-	66.2	-
S=c1[nH]nc(-c2c[nH]c3ccccc23)o1	-	.	-	-	-	.
COc1ccccc1CNC(=O)CCCC(=O)n1ncc2cc(C)ccc21	-	.	-	-	-	.
CC(=O)c1ccc(N=Nc2ccc(N)cc2)cc1	-	.	-	-	.	-
COc1ccccc1CNC(=O)c1cc(-c2ccccc2C)n(CC2CC(c3cccc([N+](=O)[O-])c3)=NO2)n1 (configuration not stated)	-	.	.	.	.	.
N#Cc1c(NC(=O)CCC(=O)O)sc2c1CCCCC2	-	-	30.6	-	-	-
CC1(C)Oc2ccc(C(=O)NC3CCCCC3)cc2N(CC#N)C1=O	-	.	-	-	-	.
O=C(COC(=O)COc1ccc2ccccc2c1)NCC(F)(F)F	-	-	-	-	-	-
Nc1nc(-c2ccco2)cs1	-	-	-	-	93	-
CCCCC1(Br)C(=O)N(c2ccccc2)N(c2ccccc2)C1=O	-	.	.	.	.	.
Cc1c(Cl)cccc1-n1c(-c2cccnc2)n[nH]c1=S	-	-	30.6	-	-	-
CCCc1cc(SCC(=O)Nc2c(C)n(C)n(-c3ccccc3)c2=O)n2c(nc3ccccc32)c1C#N	-	-	-	-	100	-
CCS(=O)(=O)CCSc1nc2ccccc2s1	-	-	-	-	-	-
Cc1c(/C(O)=C2/C(=O)C(=O)N(CCN3CCOCC3)C2c2ccccn2)cnn1-c1ccccc1 (configuration not stated)	-	-	-	-	60	-
O=S(=O)(c1ccccc1)c1nc(-c2ccccc2)oc1NCc1cccnc1	-	-	-	-	-	-
Nn1c(SCC(=O)NC2CCS(=O)(=O)C2)nc2scc(-c3ccccc3)c2c1=O (configuration not stated)	-	.	.	.	.	.
Cc1ccc(C)n1-n1c(C)nc2scc(-c3cccs3)c2c1=O	?	-	-	-	-	14.8
Cc1ccc(C2CC(c3ccccc3)=NN2C(=S)Nc2ccccc2)o1 (configuration not stated)	-	-	-	-	87.9	-
CC(=O)Nc1c(S(=O)(=O)c2ccccc2)c2nc3ccccc3nc2n1Cc1ccccc1	-	-	-	-	-	-
O=C(O)CC(CC(=O)Nc1nncs1)c1ccccc1 (configuration not stated)	-	-	-	-	-	-
SMILES	HDAC3 inhib	G6PDH counter	M18AAP inhibitor	UBC9 SUMO inh	PHOSPHO1 block	p97 inhibitor
COc1cc(/C=C2\SC(=O)N(c3cccc(Cl)c3)C2=O)cc([N+](=O)[O-])c1O	.	-	-	82	-	-
O=C(Cn1cc([N+](=O)[O-])cn1)N1CCCc2ccccc21	-	-	-	-	63.7	-
CCOC(=O)CSC(=S)NC(=O)c1ccc(OC)cc1	79	-	-	-	-	-
COc1ccc(C(=O)NC(=O)COC(=O)c2ccc3ncsc3c2)cc1	-	-	-	68	-	-
COc1cccc(CNC(=O)c2ccc(C)c(S(=O)(=O)N3CCCCC3)c2)c1	-	.	.	.	.	.
Nc1nc(Sc2c([N+](=O)[O-])cc(C(F)(F)F)cc2[N+](=O)[O-])n[nH]1	?	.	-	-	-	-
CCn1c2ccc(C)cc2c2nnc(NN)nc21	-	-	-	-	-	-
Cn1cnnc1SCCNS(=O)(=O)c1cccc([N+](=O)[O-])c1	-	.	-	-	-	.
CN(CC(=O)Nc1cccc(F)c1)CC(=O)Nc1ccccc1Oc1ccccc1	-	.	-	-	-	.
